Only some compounds are listed: those with a hit (about 2.4% of all), similar ones and a draw of the others.
D2 ag-1: activates the human D2 dopamine receptor; 360,000 tested, 0.084% active; P14416; activation, % (concentration not given with the values); AID 624465; DiscoveRx PathHunter D2 beta-arrestin, luminescence, 90 min; 100% = 57 uM dopamine signal; in the data active = activation above about 40%; inconclusive = between about 15% and that limit
Target sequence (P14416 whole entry, looked up): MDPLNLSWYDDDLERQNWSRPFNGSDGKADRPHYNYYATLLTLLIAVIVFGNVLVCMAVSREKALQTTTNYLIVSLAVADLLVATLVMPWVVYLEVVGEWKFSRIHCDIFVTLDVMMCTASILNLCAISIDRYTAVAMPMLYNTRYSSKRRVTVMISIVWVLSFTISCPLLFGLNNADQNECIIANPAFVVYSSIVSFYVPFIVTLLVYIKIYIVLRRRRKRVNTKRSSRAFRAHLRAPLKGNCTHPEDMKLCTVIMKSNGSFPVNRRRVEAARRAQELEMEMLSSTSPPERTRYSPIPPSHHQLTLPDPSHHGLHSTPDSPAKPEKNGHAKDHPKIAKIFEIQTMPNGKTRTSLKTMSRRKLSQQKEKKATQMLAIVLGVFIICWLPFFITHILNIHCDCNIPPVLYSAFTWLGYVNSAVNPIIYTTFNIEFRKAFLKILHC
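Agonist mode: compounds alone added to overnight-plated D2 PathHunter cells for 90 min at 37 C, with 57 uM final dopamine (EC100) defining full response. Beta-arrestin recruitment detected by chemiluminescent reagent, read after 1 h at ambient temperature.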
D2 antag: D2 dopamine receptor (human) antagonism; HEK293 TREx D2 cells, calcium flux, dopamine EC80; inhibition, % at 10 µM; 340,000 tested, 2% active; AID 485344; in the data active = inhibition above about 30%; inactive = below that, where a call was filed
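Dopamine at EC80 is the agonist stimulus; test compounds precede it by 180 s. Calcium flux read kinetically in a force-coupled, inducible HEK293 T-REx D2 cell line.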
D2 PAM-1: potentiates the human D2 dopamine receptor allosterically | P14416 | DiscoveRx D2 beta-arrestin cells, luminescence, 90 min; 100% = 57 uM dopamine signal | potentiation, % (test concentration not listed) | 360,000 tested, 0.23% active; in the data active = potentiation above about 50%; inconclusive = mostly about 30% to 49%
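PathHunter D2 cells, attached overnight at 37 deg C, received compound in DMSO plus dopamine at EC20 (50 nM final) for 90 min at 37 deg C. Beta-arrestin recruitment was read as luminescence after 1 h with detection reagent at ambient temperature.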
D2 ag-2: D2 dopamine receptor (human) agonism | HEK293 T-REx D2 cells, calcium flux agonist mode | activation, % at 2 µM | 340,000 tested, 0.53% active | AID 485358;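 active = activation over 3 SD above normal in the single-dose calcium agonist read, cut at about 30% in these data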
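Agonism is scored from calcium flux in a force-coupled, inducible HEK293 cell line expressing D2, read kinetically for 180 s after compound addition against dopamine controls.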
D2 PAM-2: D2 dopamine receptor (human) potentiation; P14416; HEK293 T-REx D2, calcium flux, EC20 dopamine potentiation; potentiation, % at 10 µM; 340,000 tested, 0.34% active; AID 485347;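 active = potentiation over 3 SD above the plate norm, cut at about 30% in these data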
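Potentiation of an EC20 dopamine calcium response is measured in a force-coupled, tetracycline-inducible Hek293 Trex D2 line. Compound-only kinetic reads over 180 s flag agonists before dopamine addition.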
Each line names hits and unclear results; the compound was inactive in the other large screens; ! = a repeat was not active.

CCn1ccc2cc(S(=O)(=O)N3CCCN(C(=O)Nc4ccc(C)cc4Cl)CC3)ccc21	none (no result: D2 ag-1, D2 antag, D2 PAM-1)
COc1ccc(OC)c(CN2CCN(Cc3cc(=O)oc4cc(O)ccc34)CC2)c1	D2 antag 33.7
COc1ccc([C@H]2CC(=O)C=C(c3ccc(F)nc3)C2)cc1OC	none
Brc1ccc(Oc2ncc(CN3CCOCC3)s2)cc1	none
COc1cccc(NC(=O)c2ccc(CNS(=O)(=O)c3ccc4c(c3)C(C)(C)C(=O)N4C)cc2)c1	none (no result: D2 ag-1, D2 antag, D2 PAM-1)
c1ccc(CNc2nc3ccccc3n3cnnc23)cc1	D2 PAM-2 41
Cc1ccc(S(=O)(=O)N/N=C\c2ccc([N+](=O)[O-])o2)cc1	none
COc1ccc(NC(=O)/C=C/c2cc(Br)ccc2OC)cc1	D2 antag 49
CN(C)S(=O)(=O)c1cc(NC(=O)CN2CCN(c3ccc(O)cc3)CC2)ccc1Cl	none
CC(Sc1ncc(S(=O)(=O)c2ccc(C(C)C)cc2)c(N)n1)C(=O)Nc1ccccc1 (configuration not stated)	none (no result: D2 ag-1, D2 antag, D2 PAM-1)
COCCNC(=O)c1c(-c2ccccc2)c(-c2ccccc2)nn(C)c1=O	none (no result: D2 ag-1, D2 antag, D2 PAM-1)
Cc1cc(NC(=O)Cn2c(=O)oc3ccccc32)no1	D2 antag 33
O=C(CCN1CCN(c2ccccc2)CC1)NNC(=O)c1ccccc1	none (no result: D2 antag, D2 ag-2, D2 PAM-2)
COc1ccccc1CNCC(O)Cn1c2ccccc2c2ccccc21 (configuration not stated)	D2 antag 42
CCOc1ccc(-n2ccnc2SCC(=O)Nc2ccc(OC)cc2OC)cc1	none (no result: D2 ag-1, D2 antag, D2 PAM-1)
CCOc1ccc(S(=O)(=O)N2CCCCC2)cc1NC(=O)Cc1ccsc1	D2 antag 34
O=C(c1ccco1)N1CCN(c2c([N+](=O)[O-])nn(-c3ccc(Cl)cc3)[n+]2[O-])CC1	none
Cc1nn(C)c(C)c1N1C(=O)c2cccc3c(N)ccc(c23)C1=O	D2 ag-2 115
O=[N+]([O-])c1ccc(/C=N/NS(=O)(=O)c2ccc(Cl)cc2)o1	D2 antag 45
CC(C(=O)Nc1ccccc1)N1CCN(c2ccccn2)CC1 (configuration not stated)	D2 ag-2 39.9
CC(=O)O[C@]1(C(C)=O)CC[C@H]2[C@@H]3C=C(Cl)C4=CC(=O)CC[C@]4(C)[C@H]3CC[C@@]21C	none
O=C(N/N=C/c1cccc(Br)c1)c1ccc(Br)cc1	D2 antag 49.9
Cn1c(=O)c2[nH]c(N3CCCCC3)nc2n(C)c1=O	none
Cc1nonc1C(=O)N/N=C/c1cccc(O)c1	D2 antag 33.1
CCCCOc1ccc2c(C)cc(=O)oc2c1OCCCC	D2 antag 43
O=C1S/C(=C\c2ccc(N3CCOCC3)o2)C(=O)N1c1ccccc1	D2 ag-2 31
Cc1c(C(=O)OC2CCCCC2)sc2nc[nH]c(=O)c12	D2 PAM-2 30.9
COc1ccc(NC(=O)COc2ccc(S(=O)(=O)NC3CCCCC3)cc2)c(OC)c1	none (no result: D2 ag-1, D2 antag, D2 PAM-1, D2 ag-2)
O=C(CSc1nc(N2CCOCC2)nc(N2CCOCC2)n1)Nc1ccc(Cl)cc1Cl	D2 antag 33.1
O=C(Nc1ccc(C(=O)OCc2cc(=O)n3c4c(sc3n2)CCCC4)cc1)c1ccc(F)cc1	none (no result: D2 ag-1, D2 antag, D2 PAM-1)
Nc1nc(NCCO)nc(N2CCCCCC2)c1[N+](=O)[O-]	none
COc1cc(F)ccc1CN1CCC(C(=O)Nc2ccc(Oc3ccccc3)nc2)CC1	D2 antag 40
COC(=O)c1cc2c([nH]c1=O)CCCC2=O	none (no result: D2 antag, D2 ag-2, D2 PAM-2)
O=C1C(=NO)CC(c2ccccc2)N1c1ccccc1 (configuration not stated)	none (no result: D2 antag, D2 ag-2, D2 PAM-2)
Cc1cc(C)c2c(CC(=O)Nc3ccc(S(=O)(=O)Nc4ncccn4)cc3)coc2c1	none (no result: D2 ag-1, D2 antag, D2 PAM-1)
CCn1c(COc2ccccc2)nnc1SCC(=O)Nc1cc(OC)ccc1OC	none (no result: D2 antag, D2 ag-2, D2 PAM-2)
COc1ccccc1N1CCN(CC(=O)c2c(C)[nH]c3ccccc23)CC1	D2 antag 31
CC(NS(=O)(=O)c1ccc(OCC(=O)N2CCOCC2)c(Cl)c1)c1ccccc1 (configuration not stated)	none
Cc1cc(Nc2cccc(C(F)(F)F)c2)nc2ccc(NC(=O)c3cccnc3)cc12	none (no result: D2 ag-1, D2 antag, D2 PAM-1)
COCCN1C(=O)/C(=C/c2ccc(N3CCCC3)cc2)SC1=S	D2 ag-2 41
Nc1nc(-c2ccccc2)c(-c2ccccc2)n1N	none
CCC1CCCCN1C(=O)CSc1nc2c(cnn2-c2ccc(C)cc2)c(=O)[nH]1 (configuration not stated)	D2 antag 33
O=C(O)CNC(=O)c1ccc(NC(=O)/C(=C/c2ccccc2)NC(=O)c2ccco2)cc1	none
Cc1ccc(OCCSc2ncccn2)c(C)c1	D2 antag 36.7
CC(=O)N1CCc2c(sc3nc(SCC(C)C)n(-c4ccc(C)c(Cl)c4)c(=O)c23)C1	none (no result: D2 ag-1, D2 antag, D2 PAM-1)
Cc1cc(C)n(C(=O)CNc2cccc(Cl)c2C)n1	none
Cc1nc(NCc2ccco2)[nH]c(=O)c1CCC(C)C	D2 antag 30 (no result: D2 PAM-2)
COCC(C)NC(=O)CCS(=O)(=O)c1nc(-c2ccc(OC)cc2)cc(C(F)(F)F)n1 (configuration not stated)	D2 PAM-2 39.2
COc1ccc(NC(=O)CSc2nnc(NC(=O)NC3CCCCC3)s2)cc1OC	none (no result: D2 ag-1, D2 antag, D2 PAM-1)
Cc1ccc(N2CC(C(=O)OCC(=O)Nc3cc(C)on3)CC2=O)c(C)c1 (configuration not stated)	none
Cc1cccc(OCC(=O)OCc2cc(=O)n3nc(C4CC4)sc3n2)c1	none (no result: D2 ag-1, D2 antag, D2 PAM-1)
COc1ccc(-c2csc(C)n2)cc1Br	D2 antag 36
O=C(N/N=C/c1cc(Cl)ccc1O)c1ccc(Br)cc1	D2 antag 34.1
COc1ccc(OCC(=O)NC2CC(=O)N(c3ccc4c(c3)OCCO4)C2)cc1 (configuration not stated)	none (no result: D2 ag-1, D2 antag, D2 PAM-1)
N#CC1=C(N)Oc2cc(O)c(Cl)cc2C1c1ccccc1F (configuration not stated)	D2 ag-2 44.1
Cc1ccc(CNC(=O)CCCn2c(=O)c3ccccc3n(CC(=O)C(C)(C)C)c2=O)cc1	none (no result: D2 ag-1, D2 antag, D2 PAM-1, D2 ag-2)
CC(C)(C)c1cc(C(=O)N/N=C/c2cc3c(cc2Br)OCO3)n[nH]1	D2 antag 49
Cc1cc(C)c2c(n1)nn1c(NCCCN3CCOCC3)cc(C)nc21	none (no result: D2 antag, D2 ag-2, D2 PAM-2)
CCC(C)NC(=O)Cn1cc(S(=O)(=O)N2CCCC2)c(S(=O)(=O)N2CCCC2)c1 (configuration not stated)	none
CC(C)Cn1cnc2c(c(-c3ccccc3)c(-c3ccccc3)n2Cc2ccco2)c1=N	D2 antag 46
O=C1[C@H]2[C@@H](c3ccc(F)cc3)N3C(=O)N(c4cccc(Br)c4)C(=O)[C@@]3(Cc3ccccc3)[C@H]2C(=O)N1C1CCCCC1	D2 antag 41

From PubChem
